Laboratory results as given in paper PMC7862700, “An all-to-all approach to the identification of sequence-specific readers for epigenetic DNA modifications on cytosine”.

Assays:
Assay in all cases: DAPPL (digital affinity profiling via proximity ligation, sequencing); 10 mM Tris-HCl pH 7.5, 50 mM NaCl, 1 mM DTT, 4% glycerol, room temperature, 30 min; GST-TFs on glutathione beads, 16-mer random dsDNA library, 0.1% formaldehyde crosslink after washing; high values mean tight binding
FLI1 = target: T1, FLI1 (Homo sapiens, UniProt Q01543 1-452); settings: protein: recombinant; tags: N-terminal GST; dsDNA, one strand shown
T1 sequence: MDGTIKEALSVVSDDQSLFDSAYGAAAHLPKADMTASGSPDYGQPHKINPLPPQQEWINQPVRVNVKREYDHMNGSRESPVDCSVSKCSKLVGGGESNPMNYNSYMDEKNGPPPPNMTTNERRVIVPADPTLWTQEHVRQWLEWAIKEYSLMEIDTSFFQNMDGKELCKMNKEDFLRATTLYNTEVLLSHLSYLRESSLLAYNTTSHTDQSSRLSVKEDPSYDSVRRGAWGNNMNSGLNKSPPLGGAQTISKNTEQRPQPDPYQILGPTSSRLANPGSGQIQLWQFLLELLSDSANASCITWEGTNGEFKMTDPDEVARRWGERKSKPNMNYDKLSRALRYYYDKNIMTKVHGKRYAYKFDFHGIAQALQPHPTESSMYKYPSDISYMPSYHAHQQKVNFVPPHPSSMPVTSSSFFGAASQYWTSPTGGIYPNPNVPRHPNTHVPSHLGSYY
Procedure, shortened: (§1)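 In yeast, human transcription factors were expressed with a GST fusion, then pulled down on glutathione beads and given DNA barcodes. Pooled with a tag-only sample, they were exposed to 200 nmole of a 16-mer random double-stranded DNA library (Tris/NaCl/DTT/glycerol buffer, room temperature, 30 min), washed, crosslinked with 0.1% formaldehyde, proximity-ligated using BsaI/T4 ligase for 1 h at 37 °C, PCR-amplified and read on an Illumina NextSeq500. Each hexamer's frequency of reads for a factor, divided by the matching frequency for the tag-only sample, gives the binding signal.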

ELK1 = target: T2, ELK1 (Homo sapiens, UniProt P19419 1-428); settings: protein: recombinant; tags: N-terminal GST; dsDNA, one strand shown
T2 sequence: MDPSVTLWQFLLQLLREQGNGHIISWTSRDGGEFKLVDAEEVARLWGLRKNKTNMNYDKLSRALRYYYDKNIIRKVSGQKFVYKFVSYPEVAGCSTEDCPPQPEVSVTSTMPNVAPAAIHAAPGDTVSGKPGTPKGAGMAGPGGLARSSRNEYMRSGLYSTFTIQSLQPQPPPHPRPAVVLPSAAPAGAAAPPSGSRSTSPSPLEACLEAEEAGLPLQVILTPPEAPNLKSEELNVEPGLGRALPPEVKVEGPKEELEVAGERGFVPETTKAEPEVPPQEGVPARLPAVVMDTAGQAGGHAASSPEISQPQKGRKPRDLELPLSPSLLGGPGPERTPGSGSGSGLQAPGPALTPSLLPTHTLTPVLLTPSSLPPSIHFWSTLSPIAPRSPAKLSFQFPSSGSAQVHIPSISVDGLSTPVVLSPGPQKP
Procedure, shortened: as §1

GABPA = target: T3, GABPA (Homo sapiens, UniProt Q06546 1-454); settings: protein: recombinant; tags: N-terminal GST; dsDNA, one strand shown
T3 sequence: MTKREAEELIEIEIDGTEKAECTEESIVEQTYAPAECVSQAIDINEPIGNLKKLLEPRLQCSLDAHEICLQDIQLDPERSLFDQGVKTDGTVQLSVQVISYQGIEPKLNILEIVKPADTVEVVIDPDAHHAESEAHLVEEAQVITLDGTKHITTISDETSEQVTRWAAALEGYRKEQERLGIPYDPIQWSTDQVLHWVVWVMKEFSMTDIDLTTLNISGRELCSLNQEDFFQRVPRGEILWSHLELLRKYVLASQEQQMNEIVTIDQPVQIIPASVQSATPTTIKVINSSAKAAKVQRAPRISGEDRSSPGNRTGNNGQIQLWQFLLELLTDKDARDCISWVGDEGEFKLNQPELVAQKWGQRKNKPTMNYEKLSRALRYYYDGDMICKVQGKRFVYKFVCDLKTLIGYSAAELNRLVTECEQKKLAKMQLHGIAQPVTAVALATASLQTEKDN
Procedure, shortened: as §1

ERG = target: T4, ERG (Homo sapiens, UniProt P11308 1-479); settings: protein: recombinant; tags: N-terminal GST; dsDNA, one strand shown
T4 sequence: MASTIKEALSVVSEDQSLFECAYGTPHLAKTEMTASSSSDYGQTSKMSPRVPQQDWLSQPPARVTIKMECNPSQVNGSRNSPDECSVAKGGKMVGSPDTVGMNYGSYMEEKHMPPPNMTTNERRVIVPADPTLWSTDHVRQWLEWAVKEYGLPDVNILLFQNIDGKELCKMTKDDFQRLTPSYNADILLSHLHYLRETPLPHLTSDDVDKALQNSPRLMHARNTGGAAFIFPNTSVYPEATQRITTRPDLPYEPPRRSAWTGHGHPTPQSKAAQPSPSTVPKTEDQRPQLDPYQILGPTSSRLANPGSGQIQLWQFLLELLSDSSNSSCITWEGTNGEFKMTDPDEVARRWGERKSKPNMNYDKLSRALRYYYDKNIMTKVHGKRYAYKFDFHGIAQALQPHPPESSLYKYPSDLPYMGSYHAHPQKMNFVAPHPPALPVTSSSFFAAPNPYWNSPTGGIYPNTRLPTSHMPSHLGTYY
Procedure, shortened: as §1

ELF1 = ELF1 (Homo sapiens, UniProt P32519 1-619); settings: protein: recombinant; tags: N-terminal GST; dsDNA, one strand shown
ELF1, sequence (P32519 whole entry): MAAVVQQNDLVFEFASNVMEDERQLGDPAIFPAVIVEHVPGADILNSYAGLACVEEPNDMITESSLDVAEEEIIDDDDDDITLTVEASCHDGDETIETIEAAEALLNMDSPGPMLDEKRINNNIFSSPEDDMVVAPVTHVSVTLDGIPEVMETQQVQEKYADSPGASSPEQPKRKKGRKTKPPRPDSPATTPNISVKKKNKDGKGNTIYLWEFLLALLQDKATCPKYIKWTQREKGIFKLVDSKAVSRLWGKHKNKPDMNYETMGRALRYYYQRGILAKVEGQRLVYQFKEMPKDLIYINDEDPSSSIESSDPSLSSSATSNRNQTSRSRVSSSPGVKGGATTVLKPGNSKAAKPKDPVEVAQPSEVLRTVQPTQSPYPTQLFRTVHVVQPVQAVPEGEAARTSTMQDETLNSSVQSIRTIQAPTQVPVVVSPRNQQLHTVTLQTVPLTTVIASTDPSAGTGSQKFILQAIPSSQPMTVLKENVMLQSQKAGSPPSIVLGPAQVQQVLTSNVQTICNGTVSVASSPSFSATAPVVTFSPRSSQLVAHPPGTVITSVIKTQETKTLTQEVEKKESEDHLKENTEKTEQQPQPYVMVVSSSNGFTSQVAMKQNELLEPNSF
Procedure, shortened: as §1

EHF = target: T5, EHF (Homo sapiens, UniProt Q9NZC4 1-300); settings: protein: recombinant; tags: N-terminal GST; dsDNA, one strand shown
T5 sequence: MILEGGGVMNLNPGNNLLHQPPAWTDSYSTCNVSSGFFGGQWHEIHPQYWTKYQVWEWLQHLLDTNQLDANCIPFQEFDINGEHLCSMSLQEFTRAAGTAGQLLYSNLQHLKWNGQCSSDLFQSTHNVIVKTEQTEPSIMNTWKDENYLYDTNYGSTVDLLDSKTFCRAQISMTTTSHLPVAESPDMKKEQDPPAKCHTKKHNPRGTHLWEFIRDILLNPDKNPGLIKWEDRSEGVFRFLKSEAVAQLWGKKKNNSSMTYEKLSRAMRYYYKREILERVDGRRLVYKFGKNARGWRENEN
Procedure, shortened: as §1

SPI1 = SPI1 (Homo sapiens, UniProt P17947 1-270); settings: protein: recombinant; tags: N-terminal GST; dsDNA, one strand shown
Procedure, shortened: as §1

SPIB = SPIB (Homo sapiens, UniProt Q01892 1-262); settings: protein: recombinant; tags: N-terminal GST; dsDNA, one strand shown
SPIB, sequence (Q01892 whole entry): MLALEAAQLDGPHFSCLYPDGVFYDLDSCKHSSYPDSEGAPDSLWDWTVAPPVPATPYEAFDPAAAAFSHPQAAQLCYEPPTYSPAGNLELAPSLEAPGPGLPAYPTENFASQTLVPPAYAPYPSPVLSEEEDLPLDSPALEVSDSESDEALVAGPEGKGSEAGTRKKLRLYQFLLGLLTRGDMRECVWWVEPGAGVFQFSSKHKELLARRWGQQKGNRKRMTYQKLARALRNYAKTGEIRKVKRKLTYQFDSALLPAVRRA
Procedure, shortened: as §1

ELK3 = target: T6, ELK3 (Homo sapiens, UniProt P41970 1-407); settings: protein: recombinant; tags: N-terminal GST; dsDNA, one strand shown
T6 sequence: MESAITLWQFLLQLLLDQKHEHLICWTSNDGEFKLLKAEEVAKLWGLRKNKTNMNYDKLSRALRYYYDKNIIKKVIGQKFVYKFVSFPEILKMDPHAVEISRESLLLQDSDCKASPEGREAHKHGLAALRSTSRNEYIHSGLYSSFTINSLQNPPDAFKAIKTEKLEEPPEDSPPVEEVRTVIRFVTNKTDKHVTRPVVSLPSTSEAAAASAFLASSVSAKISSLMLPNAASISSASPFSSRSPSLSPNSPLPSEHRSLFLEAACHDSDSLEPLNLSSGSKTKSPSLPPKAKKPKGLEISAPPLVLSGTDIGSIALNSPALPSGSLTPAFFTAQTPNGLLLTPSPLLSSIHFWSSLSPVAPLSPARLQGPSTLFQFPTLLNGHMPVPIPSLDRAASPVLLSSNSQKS
Procedure, shortened: as §1

FEV = target: T7, FEV (Homo sapiens, UniProt Q99581 1-238); settings: protein: recombinant; tags: N-terminal GST; dsDNA, one strand shown
T7 sequence: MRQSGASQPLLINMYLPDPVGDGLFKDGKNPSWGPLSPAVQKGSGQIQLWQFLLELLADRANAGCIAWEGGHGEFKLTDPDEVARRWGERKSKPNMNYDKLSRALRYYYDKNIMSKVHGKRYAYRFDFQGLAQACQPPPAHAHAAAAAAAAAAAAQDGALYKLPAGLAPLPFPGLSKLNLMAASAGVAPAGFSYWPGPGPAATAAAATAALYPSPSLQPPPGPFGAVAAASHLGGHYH
Procedure, shortened: as §1

ETV5 = ETV5 (Homo sapiens, UniProt P41161 1-510); settings: protein: recombinant; tags: N-terminal GST; dsDNA, one strand shown
ETV5, sequence (P41161 whole entry): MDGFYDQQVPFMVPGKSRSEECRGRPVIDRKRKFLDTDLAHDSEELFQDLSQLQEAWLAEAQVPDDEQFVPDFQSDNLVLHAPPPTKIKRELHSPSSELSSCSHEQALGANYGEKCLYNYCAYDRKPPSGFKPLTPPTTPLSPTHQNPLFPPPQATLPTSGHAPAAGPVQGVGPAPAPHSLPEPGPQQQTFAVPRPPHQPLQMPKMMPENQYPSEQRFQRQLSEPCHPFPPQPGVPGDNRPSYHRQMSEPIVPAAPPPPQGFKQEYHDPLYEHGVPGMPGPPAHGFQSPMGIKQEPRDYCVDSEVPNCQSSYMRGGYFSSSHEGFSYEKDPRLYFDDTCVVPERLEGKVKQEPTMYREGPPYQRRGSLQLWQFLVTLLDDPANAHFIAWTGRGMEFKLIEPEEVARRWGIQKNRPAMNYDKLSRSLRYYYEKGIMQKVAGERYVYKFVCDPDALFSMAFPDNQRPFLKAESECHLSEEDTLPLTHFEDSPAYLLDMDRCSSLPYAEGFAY
Procedure, shortened: as §1

HSF1 = HSF1 (Homo sapiens, UniProt Q00613 1-529); settings: protein: recombinant; tags: N-terminal GST; chain copies: 3; dsDNA, one strand shown
HSF1, sequence (Q00613 whole entry): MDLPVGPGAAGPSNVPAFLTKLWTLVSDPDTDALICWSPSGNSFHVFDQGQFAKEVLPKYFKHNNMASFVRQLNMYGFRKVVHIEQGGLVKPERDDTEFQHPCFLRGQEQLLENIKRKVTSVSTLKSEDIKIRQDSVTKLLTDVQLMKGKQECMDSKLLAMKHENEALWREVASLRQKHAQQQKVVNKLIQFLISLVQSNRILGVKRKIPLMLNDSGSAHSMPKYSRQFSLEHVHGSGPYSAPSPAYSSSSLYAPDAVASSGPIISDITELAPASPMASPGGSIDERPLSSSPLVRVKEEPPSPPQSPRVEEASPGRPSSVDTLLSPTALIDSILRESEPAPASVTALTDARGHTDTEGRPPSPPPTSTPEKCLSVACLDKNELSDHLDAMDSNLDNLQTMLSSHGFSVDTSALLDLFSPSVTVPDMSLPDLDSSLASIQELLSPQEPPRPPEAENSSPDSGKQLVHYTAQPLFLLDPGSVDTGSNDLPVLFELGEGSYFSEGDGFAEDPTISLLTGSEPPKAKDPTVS
Procedure, shortened: as §1

SPIC = target: T8, SPIC (Homo sapiens, UniProt Q8N5J4 1-248); settings: protein: recombinant; tags: N-terminal GST; dsDNA, one strand shown
T8 sequence: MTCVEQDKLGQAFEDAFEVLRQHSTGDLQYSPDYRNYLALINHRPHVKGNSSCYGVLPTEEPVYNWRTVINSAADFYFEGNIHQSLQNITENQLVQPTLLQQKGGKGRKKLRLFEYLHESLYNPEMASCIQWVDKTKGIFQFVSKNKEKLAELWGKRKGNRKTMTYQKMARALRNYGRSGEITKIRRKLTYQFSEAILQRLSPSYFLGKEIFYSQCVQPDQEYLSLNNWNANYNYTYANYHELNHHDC
Procedure, shortened: as §1

ELF4 = ELF4 (Homo sapiens, UniProt Q99607 1-663); settings: protein: recombinant; tags: N-terminal GST; dsDNA, one strand shown
ELF4, sequence (Q99607 whole entry): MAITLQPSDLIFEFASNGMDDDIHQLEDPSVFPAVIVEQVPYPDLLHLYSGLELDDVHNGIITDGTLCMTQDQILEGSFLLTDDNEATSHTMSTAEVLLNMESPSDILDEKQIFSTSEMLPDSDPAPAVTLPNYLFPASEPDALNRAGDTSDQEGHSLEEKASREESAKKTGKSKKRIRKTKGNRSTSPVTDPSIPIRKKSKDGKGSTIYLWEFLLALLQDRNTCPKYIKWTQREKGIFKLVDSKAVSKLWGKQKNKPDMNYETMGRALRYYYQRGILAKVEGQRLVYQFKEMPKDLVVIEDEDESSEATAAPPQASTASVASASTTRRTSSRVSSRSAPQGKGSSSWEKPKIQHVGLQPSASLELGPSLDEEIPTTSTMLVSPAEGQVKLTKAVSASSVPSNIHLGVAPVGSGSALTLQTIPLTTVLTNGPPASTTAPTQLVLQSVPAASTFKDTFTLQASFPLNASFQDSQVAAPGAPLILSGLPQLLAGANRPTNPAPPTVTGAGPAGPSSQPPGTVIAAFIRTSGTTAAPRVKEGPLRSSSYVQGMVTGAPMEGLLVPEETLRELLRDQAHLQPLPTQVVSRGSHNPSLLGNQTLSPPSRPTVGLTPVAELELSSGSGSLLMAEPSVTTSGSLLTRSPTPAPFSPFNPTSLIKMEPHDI
Procedure, shortened: as §1

ELK4 = target: T9, ELK4 (Homo sapiens, UniProt P28324-2 1-405); settings: protein: recombinant; tags: N-terminal GST; dsDNA, one strand shown
T9 sequence: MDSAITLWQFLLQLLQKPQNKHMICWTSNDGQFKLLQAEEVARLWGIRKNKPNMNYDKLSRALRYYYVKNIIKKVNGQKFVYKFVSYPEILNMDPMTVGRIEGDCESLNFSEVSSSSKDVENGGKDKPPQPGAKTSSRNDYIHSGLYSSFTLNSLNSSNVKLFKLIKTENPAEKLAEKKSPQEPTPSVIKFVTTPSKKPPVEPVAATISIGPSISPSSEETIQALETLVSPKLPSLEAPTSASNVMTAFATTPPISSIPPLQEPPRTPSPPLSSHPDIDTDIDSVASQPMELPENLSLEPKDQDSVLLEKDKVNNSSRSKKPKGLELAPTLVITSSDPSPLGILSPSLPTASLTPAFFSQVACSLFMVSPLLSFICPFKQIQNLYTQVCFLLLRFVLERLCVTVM
Procedure, shortened: as §1

ETV2 = target: T10, ETV2 (Homo sapiens, UniProt O00321 1-342); settings: protein: recombinant; tags: N-terminal GST; dsDNA, one strand shown
T10 sequence: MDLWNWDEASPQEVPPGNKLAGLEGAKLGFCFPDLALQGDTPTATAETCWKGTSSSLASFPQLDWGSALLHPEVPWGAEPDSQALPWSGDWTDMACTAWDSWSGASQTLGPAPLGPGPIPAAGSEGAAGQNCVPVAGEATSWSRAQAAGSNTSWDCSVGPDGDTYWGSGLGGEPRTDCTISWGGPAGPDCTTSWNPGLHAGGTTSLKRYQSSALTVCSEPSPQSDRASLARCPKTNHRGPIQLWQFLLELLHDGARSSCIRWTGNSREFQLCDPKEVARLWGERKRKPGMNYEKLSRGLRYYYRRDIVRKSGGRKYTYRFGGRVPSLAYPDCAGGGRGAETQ
Procedure, shortened: as §1

ELF3 = target: T11, ELF3 (Homo sapiens, UniProt P78545 1-371); settings: protein: recombinant; tags: N-terminal GST; dsDNA, one strand shown
T11 sequence: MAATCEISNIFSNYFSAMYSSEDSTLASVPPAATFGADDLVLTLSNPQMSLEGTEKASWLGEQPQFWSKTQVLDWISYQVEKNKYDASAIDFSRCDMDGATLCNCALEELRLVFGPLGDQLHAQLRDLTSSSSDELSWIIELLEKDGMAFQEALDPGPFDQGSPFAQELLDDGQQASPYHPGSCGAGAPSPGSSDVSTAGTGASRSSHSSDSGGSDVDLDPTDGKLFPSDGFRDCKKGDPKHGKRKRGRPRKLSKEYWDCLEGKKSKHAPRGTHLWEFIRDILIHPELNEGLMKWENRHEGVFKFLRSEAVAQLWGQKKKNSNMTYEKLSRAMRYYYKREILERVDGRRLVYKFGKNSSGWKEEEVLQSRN
Procedure, shortened: as §1

ETV1 = ETV1 (Homo sapiens, UniProt P50549 1-477); settings: protein: recombinant; tags: N-terminal GST; dsDNA, one strand shown
ETV1, sequence (P50549 whole entry): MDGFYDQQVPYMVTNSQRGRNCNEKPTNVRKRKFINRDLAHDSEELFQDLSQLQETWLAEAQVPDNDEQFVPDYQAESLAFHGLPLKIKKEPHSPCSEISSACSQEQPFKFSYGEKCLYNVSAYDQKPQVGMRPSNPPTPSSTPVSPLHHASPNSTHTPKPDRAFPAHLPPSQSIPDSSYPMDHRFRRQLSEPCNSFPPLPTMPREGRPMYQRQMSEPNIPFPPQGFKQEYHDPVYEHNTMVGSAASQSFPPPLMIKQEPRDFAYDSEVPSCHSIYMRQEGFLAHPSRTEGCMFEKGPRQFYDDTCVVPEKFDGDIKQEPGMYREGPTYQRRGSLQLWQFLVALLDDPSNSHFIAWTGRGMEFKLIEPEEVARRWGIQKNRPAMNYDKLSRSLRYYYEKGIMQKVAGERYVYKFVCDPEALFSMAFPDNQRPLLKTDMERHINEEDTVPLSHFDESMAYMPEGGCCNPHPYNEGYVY
Procedure, shortened: as §1

## GGAACT
FLI1
  binding signal: 1.83 fold enrichment (6-mer frequency, TF over GST control)
ELK1
  binding signal: 1.8 fold enrichment (6-mer frequency, TF over GST control)
GABPA
  binding signal: 1.61 fold enrichment (6-mer frequency, TF over GST control)
ERG
  binding signal: 1.89 fold enrichment (6-mer frequency, TF over GST control)
ELF1
  binding signal: 1.72 fold enrichment (6-mer frequency, TF over GST control)
EHF
  binding signal: 1.8 fold enrichment (6-mer frequency, TF over GST control)
SPI1
  binding signal: 2.42 fold enrichment (6-mer frequency, TF over GST control)
SPIB
  binding signal: 2.03 fold enrichment (6-mer frequency, TF over GST control)
ELK3
  binding signal: 1.7 fold enrichment (6-mer frequency, TF over GST control)
FEV
  binding signal: 1.72 fold enrichment (6-mer frequency, TF over GST control)
ETV5
  binding signal: 1.96 fold enrichment (6-mer frequency, TF over GST control)
HSF1
  binding signal: 1.31 fold enrichment (6-mer frequency, TF over GST control)
SPIC
  binding signal: 2.08 fold enrichment (6-mer frequency, TF over GST control)
ELF4
  binding signal: 1.55 fold enrichment (6-mer frequency, TF over GST control)
ELK4
  binding signal: 1.49 fold enrichment (6-mer frequency, TF over GST control)
ETV2
  binding signal: 1.89 fold enrichment (6-mer frequency, TF over GST control)
ELF3
  binding signal: 1.87 fold enrichment (6-mer frequency, TF over GST control)
ETV1
  binding signal: 2.03 fold enrichment (6-mer frequency, TF over GST control)
